Experimental data published in PubChem BioAssay (NCATS).
Results filed as inconclusive are left out. The source made the active and inactive calls. Calls follow the shape of the dose curve; as a rule, active = well fitted curve in the direction sought with a large enough effect; inconclusive = small, poorly fitted or top-dose-only effect, or another doubt; inactive = no such curve, though single readings can be large; an effect the other way counts as inactive or inconclusive.

Test system: Nanoluciferase (engineered Oplophorus gracilirostris luciferase)
Assay: Primary Nanoluciferase (NLuc) qHTS assay for identification of artifact compounds. (AID 1845222);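 also: NLuc secreted into diluted conditioned medium of S16 cells; 0% = DMSO and -100% = no enzyme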
Conditions: NLuc-conditioned medium, Nano-Glo luminescence, 5 min; series mostly up to 54.1 µM; activity, negative = inhibition: at the top concentration
Summary of the method: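 NLuc from S16 cell medium (1:55) plus test compounds, 15 min, room temperature. Luminescence after Nano-Glo (1:100) addition, 5 min.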

| SMILES | activity, negative = inhibition |
| --- | --- |
| COC(=O)C1=COC(OC2OC(CO)C(O)C(O)C2O)C2C1CC(OC(=O)C(O)CC(=O)O)C2C (centres undefined) | 2.22% [at 25.7 µM] (inactive) |
| c1ccc(Cc2ncc3c(n2)CCNCC3)cc1 | 2.78% (inactive) |
| COC(=O)C1C(CC(C)=O)C=CC(O)C12Oc1cc(C)cc(O)c1C2=O (centres undefined) | 1.78% (inactive) |
| CC(=O)OC[C@@]12[C@@H](OC(C)=O)C[C@@H](C)[C@](C)([C@@H]3C[C@H]4C=CO[C@H]4O3)[C@H]1CCC[C@]21CO1 | 4.69% [at 25.7 µM] (inactive) |
| COc1ccc([C@H]2Cc3cccc(O)c3C(=O)O2)cc1 | -0.361% (inactive) |
| COc1cc(C2Oc3c(OC)cc(CCCO[C@@H]4O[C@H](CO)[C@@H](O)[C@H](O)[C@H]4O)cc3C2CO)ccc1O (some centres undefined) | -20.8% [at 25.7 µM] (inactive) |
| COc1cc(/C=C/C(=O)OC[C@H]2O[C@H](O[C@]3(CO)O[C@H](CO)[C@@H](O)[C@@H]3O)[C@H](O)[C@@H](O)[C@@H]2O)cc(OC)c1O | -3.51% [at 25.7 µM] (inactive) |
| C[C@]1(O)CC[C@@H]2C(C(=O)O)=CO[C@@H](O[C@@H]3O[C@H](COC(=O)c4ccc(O)cc4)[C@@H](O)[C@H](O)[C@H]3O)[C@@H]21 | 3.98% [at 25.7 µM] (inactive) |

Test system: not listed separately
Assay: Primary redox qHTS assay for identification of artifact compounds. (AID 1845223);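 also: 0% = DMSO and 100% = reference compound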
Conditions: Amplex Red/HRP redox cycling with DTT, fluorescence; series mostly up to 53.8 µM; redox activity (% of DA3003): at the top concentration
Summary of the method: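 Redox-cycling detection via DTT (250 uM final) oxidation coupled to Amplex Red (25 uM)/HRP (250 mU/mL) in HBSS. 15 min preincubation plus 30 min after DTT, room temperature. Ex/Em 525/598 nm; 4-parameter Hill fit against DMSO and 10 uM DA3003.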

| SMILES | Potency | redox activity (% of DA3003) |
| --- | --- | --- |
| N[C@H]1C[C@H]1c1ccc(-c2cccc(O)c2)cc1 | inactive | – |
| CC(C)NC[C@H](O)COc1ccc(CCOCC2CC2)cc1 | – | -0.113% (inactive) |
| NCc1ccc(OCCCc2sc(-c3ccc4c(c3)/C(=N/Nc3nc5ccccc5s3)CCC4)nc2C(=O)O)cc1 | – | 13.3% (inactive) |
| CC1(C)CCC(C)(C)c2cc([C@@H](O)C(=O)Nc3ccc(C(=O)O)cc3F)ccc21 | – | 22% (inactive) |
| CCOc1nc2cccc(C(=O)OCc3oc(=O)oc3C)c2n1Cc1ccc(-c2ccccc2-c2noc(O)n2)cc1 | – | 10.6% (inactive) |
| COc1cc(/C=C/C(=O)O[C@H]2[C@H](O)[C@@H](CO)O[C@@]2(CO)O[C@H]2O[C@H](COC(=O)c3ccc(O)cc3)[C@@H](O)[C@H](O)[C@H]2O)cc(OC)c1OC | – | -13% [at 25.6 µM] (inactive) |
| O=C1NC(=Nc2ccccc2F)S/C1=C\c1ccc(C(=O)O)cc1 | – | -3.81% (inactive) |
| CC1(C)CC[C@]2(C(=O)O)CC[C@]3(C)C(=CCC4[C@@]5(C)CC[C@H](O[C@@H]6O[C@H](C(=O)O)[C@@H](O)[C@H](O)[C@H]6O)C(C)(CO)C5CC[C@]43C)C2C1 (some centres undefined) | – | 0.211% [at 25.6 µM] (inactive) |
| CC1=C(C)C(=O)OC(C(C)C2C(O)CC3C4C5OC5C5(O)CC(OC6OC(CO)C(O)C(O)C6O)CC(O)C5(C)C4CCC32C)C1 (centres undefined) | – | -5.29% [at 25.6 µM] (inactive) |
| O=C(c1ccc(C#Cc2cccc(F)c2)cn1)N1CC2CC2C1 (centres undefined) | – | 5.37% (inactive) |
| Nc1ccn([C@@H]2C(F)=C(CO)[C@@H](O)[C@H]2O)c(=O)n1 | – | -7.88% (inactive) |
| CC[C@H]1OC(=O)C[C@@H](O)[C@H](C)[C@@H](O[C@@H]2O[C@H](C)[C@@H](O)[C@H](N(C)C)[C@H]2O)[C@@H](CCN2C[C@H](C)C[C@H](C)C2)C[C@@H](C)C(=O)/C=C/C(C)=C/[C@@H]1CO[C@@H]1O[C@H](C)[C@@H](O)[C@@H](OC)[C@H]1OC | – | 6.03% (inactive) |
| COC(=O)[C@H](OC(C)=O)[C@H]1C(C)(C)C(=O)[C@H]2CC3=C4CC(=O)O[C@@H](c5ccoc5)[C@]4(C)CCC3[C@@]1(C)C2=O (some centres undefined) | – | 18.2% [at 25.6 µM] (inactive) |
| C=C1CC[C@@H]2[C@](C)(CO[C@@H]3O[C@H](CO)[C@@H](O)[C@H](O)[C@H]3O)CCC[C@@]2(C)[C@@H]1CCC1=CCOC1=O | – | 15.2% [at 25.6 µM] (inactive) |
| O=C1C[C@@H](c2ccc(O)cc2)Oc2cc(O)ccc21 | – | -5.18% (inactive) |
| N[C@@H](CC(=O)N1CCn2c(nnc2C(F)(F)F)C1)Cc1[nH]nc2c(F)c(F)ccc12 | – | -5.03% (inactive) |
| C[C@]1(OC(=O)/C=C/c2ccccc2)C[C@H](O)[C@]2(O)C=CO[C@@H](O[C@@H]3O[C@H](CO)[C@@H](O)[C@H](O)[C@H]3O)C12 (some centres undefined) | – | -12.9% [at 25.6 µM] (inactive) |
| CC1(CO)CC2C(O)C(=O)C3(CO)CC3(C)C2C1 (centres undefined) | – | -13.1% (inactive) |
| COc1cc(NC(=O)c2ccccn2)ccc1Cl | – | -6.29% (inactive) |
| Oc1ccc([C@H]2COc3cc(O)ccc3C2)cc1 | – | -4.2% (inactive) |
| COC(=O)C1=COC(OC2OC(CO)C(O)C(O)C2O)C2C1CC(OC(=O)C(O)CC(=O)O)C2C (centres undefined) | – | -1.12% [at 25.6 µM] (inactive) |
| c1ccc(Cc2ncc3c(n2)CCNCC3)cc1 | – | 0.397% (inactive) |
| COC(=O)C1C(CC(C)=O)C=CC(O)C12Oc1cc(C)cc(O)c1C2=O (centres undefined) | – | 15.4% (inactive) |
| CC(=O)OC[C@@]12[C@@H](OC(C)=O)C[C@@H](C)[C@](C)([C@@H]3C[C@H]4C=CO[C@H]4O3)[C@H]1CCC[C@]21CO1 | – | -6.45% [at 25.6 µM] (inactive) |
| COc1ccc([C@H]2Cc3cccc(O)c3C(=O)O2)cc1 | – | -14.7% (inactive) |
| COc1cc(/C=C/C(=O)OC[C@H]2O[C@H](O[C@]3(CO)O[C@H](CO)[C@@H](O)[C@@H]3O)[C@H](O)[C@@H](O)[C@@H]2O)cc(OC)c1O | – | -1.35% [at 25.6 µM] (inactive) |
